Assay results as given in the supplement of paper PMC3334620.
Over roughly 33,000 sequences, “E-score (-0.5 to 0.5)” has its median near -0.012; the highest 2% begin near 0.29. Many of the other results were omitted from the sample, so the highest values are more common in it than they were.

These sequences were tested against T1, Ybr033w (UniProt P38073) (assay: PBM E-score (8-mer binding enrichment) (E-score (-0.5 to 0.5)); higher = stronger / more preferred TF binding). Conditions: protein concentration: 200 nM; construct: GST-full length.
T1 sequence: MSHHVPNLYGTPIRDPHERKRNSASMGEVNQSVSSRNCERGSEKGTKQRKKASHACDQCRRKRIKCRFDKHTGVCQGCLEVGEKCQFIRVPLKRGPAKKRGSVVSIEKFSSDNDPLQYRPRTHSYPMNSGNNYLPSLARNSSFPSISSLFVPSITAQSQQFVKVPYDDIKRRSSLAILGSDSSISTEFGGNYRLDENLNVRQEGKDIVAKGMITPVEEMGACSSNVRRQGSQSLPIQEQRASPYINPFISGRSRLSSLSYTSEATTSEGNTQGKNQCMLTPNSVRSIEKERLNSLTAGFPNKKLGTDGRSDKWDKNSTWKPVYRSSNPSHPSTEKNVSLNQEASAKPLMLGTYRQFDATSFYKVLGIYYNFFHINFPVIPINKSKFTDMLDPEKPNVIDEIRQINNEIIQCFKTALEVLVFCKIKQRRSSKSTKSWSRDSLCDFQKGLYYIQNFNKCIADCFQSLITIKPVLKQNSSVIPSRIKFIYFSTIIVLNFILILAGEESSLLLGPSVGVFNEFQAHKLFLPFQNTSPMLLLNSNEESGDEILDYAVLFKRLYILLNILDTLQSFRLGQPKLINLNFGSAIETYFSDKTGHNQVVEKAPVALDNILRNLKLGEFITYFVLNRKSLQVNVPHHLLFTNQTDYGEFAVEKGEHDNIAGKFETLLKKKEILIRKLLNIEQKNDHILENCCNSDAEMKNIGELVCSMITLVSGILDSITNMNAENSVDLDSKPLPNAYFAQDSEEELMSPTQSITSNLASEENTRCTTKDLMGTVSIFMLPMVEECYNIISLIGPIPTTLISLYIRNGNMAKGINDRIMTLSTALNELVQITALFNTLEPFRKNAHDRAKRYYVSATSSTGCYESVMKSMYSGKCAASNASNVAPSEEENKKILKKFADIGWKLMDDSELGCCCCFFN
Procedure: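 Universal 'all 10-mer' protein binding microarrays (Agilent AMADID 015681) probed with GST-tagged S. cerevisiae TFs (full-length or DBD) made by in vitro transcription/translation (PURExpress), about 100-200 nM. Bound TF was detected with fluorescent anti-GST. Each ungapped 8-mer (which stands for itself and its reverse complement) is scored by the PBM enrichment score (E-score), a modified Wilcoxon-Mann-Whitney statistic from -0.5 to +0.5, computed with the Universal PBM Analysis Suite. Scale: above 0.35 generally sequence-specific binding.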

Sequence	PBM E-score
CATTAAAG	0.147
CAATAGTA	0.168
TATTTCAA	0.338
ATTAGTTG	0.265
ATAGTAAC	0.116
CAGATATA	0.175
TTAAAAAA	0.306
GAATCCGA	-0.108
CTTAATAA	0.182
AATTATTC	0.423
CGCTCTGC	-0.0367
GATCTAGA	0.0239
ATATTACA	0.256
CACCTCAC	0.0264
AGGGTGGG	-0.0779
AATAATCA	0.234
AGATTAAT	0.284
GTACCATA	0.00958
CTGGATAA	0.316
AGTAAGAA	0.208
GAAAAATA	0.397
CACAATCG	0.0764
AACTAATG	0.29
AAATATGG	0.12
GATATTTA	0.338
CCGATTAG	-0.131

Sequence	PBM E-score
CATTGATC	0.236
AATTAAAC	0.377
CAATAAAA	0.225
AATTAAAG	0.217
AATTTCCC	0.226
CCGCGAGC	-0.194
ATATTATC	0.265
GTGGAAGA	0.137
CACTTTAG	0.112
CAATGAGG	-0.14
CAAATATC	0.269
AATTTATA	0.257
AAATTTCG	0.139
GTATATAA	0.168
ATTAATCA	0.26
ACGGGTAT	0.0865
AAAGATAG	-0.0366
ACGGAATC	0.113
CATTGTTC	0.31
GGGCTGAA	0.0197
TAGAAAGA	-0.0722
ATTTACAA	0.31
GATGATCA	0.0749
ATTAAGTA	0.365
CGAACAAA	0.191
ATTAAGTG	0.167

Sequence	PBM E-score
AATTCTCC	0.293
AAAATACC	0.315
ACAGAGTC	-0.176
CCAGGGCA	-0.266
AGCCCTGG	-0.252
ACCTTGGC	-0.0759
AACTACTA	0.298
TAAATTGA	0.265
ATATAATA	0.34
ATATATAT	0.141
ACGGGCTA	-0.252
GTGGCTGA	-0.183
AAGTAATG	0.141
AAACTTAC	0.168
ATATGCAT	0.02
GGTTCTAC	-0.0153
AGTTACCG	0.0592
CCAGATTC	-0.16
ATATATCA	0.0628
GACTTATA	0.293
TCGAACAA	0.138
AACAAGAT	0.221
CGAGGTAA	-0.0143
CCAATCAA	0.075
GACTGCAC	-0.221
GAATTTAA	0.0723

Sequence	PBM E-score
CTAATTAC	0.131
CAAGAGGC	-0.144
CCGGATGA	0.289
GTTGTCCA	0.00858
ACCTGGGC	-0.362
ATAAAAGG	-0.0365
GGCTGAGA	-0.171
CAAGTCGA	-0.0109
TGCTACCA	-0.0533
ATGCGTGG	-0.346
CGGGAAAC	0.0713
AATTCTCA	0.204
AGTCAAAT	0.188
AAATTTCC	0.258
AATATTAG	0.228
AGTAAGAC	-0.00585
TAAGTGAA	0.293
CGAATTCA	-0.00151
AGCAAAAC	0.0585
ACAATTAC	0.202
AGAACAAA	0.33
AGCGTCCA	-0.13
ATTCCGGA	0.387
CATCTCAA	0.119
ACTAGATA	0.304
